FH mod: Identification of activators of human fumarate hydratase by quantitative high-throughput screening | Fumarate hydratase, mitochondrial (Homo sapiens), P07954 | FH coupled MDH/diaphorase resazurin fluorescence, 15 min | Potency, µM (doses to about 79.9 µM), for inactives: top-dose activity change, negative = inhibition, hits mostly inhibitors | 54,000 compounds, 0.22% hits; also: % is scaled to controls: 0 for no effect and ±100 for the full control effect; the screen sought activators but most active calls are inhibition curves; nearly all actives have a fitted effect of over 45% in size
NTMT1 inh: inhibitors of human N-terminal methyltransferase NTMT1; Q9BV86; NTMT1 MTase-Glo SAH luminescence, purified enzyme; Potency, µM (doses to about 114 µM), without a hit: at the top dose activity change, negative = inhibition, hits mostly inhibitors; 59,000 compounds, 2.5% hits; AID 1645870;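 also: plate controls were DMSO vehicle for no effect and no enzyme for full effect; nearly all actives have a fitted effect of over 65% in size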
Target sequence (Q9BV86 whole entry, looked up): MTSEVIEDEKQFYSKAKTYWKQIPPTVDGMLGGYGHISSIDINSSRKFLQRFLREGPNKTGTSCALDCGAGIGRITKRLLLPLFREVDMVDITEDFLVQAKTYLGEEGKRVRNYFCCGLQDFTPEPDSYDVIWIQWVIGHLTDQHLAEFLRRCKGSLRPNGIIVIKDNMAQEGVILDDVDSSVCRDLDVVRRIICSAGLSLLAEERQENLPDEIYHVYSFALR
HTT-AS act: HTT-AS promoter activation. HEK293 HTT-AS promoter firefly luciferase reporter, 24 h; response scale: percent change from vehicle, -100% = no light. Potency, µM (highest dose often 57.5 µM), inactives show at the highest dose activity change, positive = activation, actives largely listed as activators. 48,000 compounds, 0.24% hits. AID 1508624; also: nearly all actives have a fitted effect of over 55% in size
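Firefly luciferase readout (Dual-Glo, 10 min RT) after 24 h, 37 °C compound exposure (final up to 57.5 uM) of HEK293 reporter cells cultured 24 h beforehand; PTC124 at 50 uM final as control inhibitor; activity scaled vehicle 0%, zero RLU -100%.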
HTT prom inh: HTT promoter inhibition; HEK293 HTT promoter firefly luciferase reporter, 24 h; Potency, µM (series often up to 57.5 µM), for the others: top-dose activity change, negative = inhibition, actives largely listed as inhibitors; 48,000 compounds, 0.93% hits; also: nearly all actives have a fitted effect of over 50% in size
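HEK293 Fluc reporter, 2,500 cells/well, 24 h pre-culture; cpds up to 57.5 uM final, 24 h 37 degrees C; Dual-Glo, 10 min RT; normalized vehicle = 0%, zero RLU = -100%.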
* hit, by the source's call; ? = inconclusive; · = not tested or not shown; ! = not active in a repeat; [ ] = remark or other dose. An excerpt weighted towards active compounds, which were near 2.6% of everything screened. Calls follow the shape of the dose curve; as a rule, active = well fitted curve in the direction sought with a large enough effect; inconclusive = small, poorly fitted or top-dose-only effect, or another doubt; inactive = no such curve, though single readings can be large; an effect the other way counts as inactive or inconclusive. Potency is read from the fitted curve at half-maximal effect.

SMILES	FH mod	NTMT1 inh	HTT-AS act	HTT prom inh
O=C1CCCC2=C1C(c1[nH]ncc1Cl)NC(=NCCc1cccnc1)N2 (configuration not stated)	·	4.7%[57.5 µM]	·	·
O=C(NC/C=C/CN1CCN(c2cccc(Cl)c2Cl)CC1)c1ccc(-c2ccccn2)cc1	-20.4%	-0.3%[57.5 µM]	·	·
Cc1ccccc1Nc1c(-c2cccc(N(C)C)c2)nc2ccc(Br)cn12	3.3%	7.0%	11.2µM*	45.8%
CCN(CC)CCCNC(=O)c1ccc2c(c1)sc1nc(-c3ccc(C)cc3)cn12	-6.6%	50.1µM*	-15.9%	-2.6%
O=C(O)C(O[C@@H]1O[C@H](CO[C@@H]2O[C@H](CO)[C@@H](O)[C@H](O)[C@H]2O)[C@@H](O)[C@H](O)[C@H]1O)c1ccccc1 (some centres not stated)	5.1%[53.3 µM]	12.1%[29.8 µM]	·	·
COc1cc2ncnc(Nc3ccc(O)c(Br)c3)c2cc1OC	-7.2%	39.8µM*	·	·
COc1ccc(S(=O)(=O)N2CCC[C@H]2C(=O)Nc2cc(C)cc(C)c2)cc1	0.5%	-2.6%[57.5 µM]	·	·
CC(C)(C)c1ccc(-c2ccc(=O)n(CC(=O)NCCc3ccccc3)n2)cc1	·	15.1%	·	·
Cc1ccc(-n2nc3c(=O)n(C(C)C(=O)NCc4ccc(OC(C)C)cc4)nc(C)c3c2C)cc1 (configuration not stated)	-12.2%	2.9%	-58.3%	7.08µM*
O=C1/C(=C/c2ccc(O)c(O)c2)Oc2ccccc21	?	28.2µM*	·	·
CC(=O)OC1CC(=O)C2(C)C3CC4=C(OC(C)CC4=O)OC3(C)CCC2C1(C)C (configuration not stated)	0.0%[53.3 µM]	-16.7%[29.8 µM]	·	·
Cc1ccc(S(=O)(=O)Nc2ccccc2C(=O)Nc2nc(-c3ccccc3)c(C)s2)cc1	·	-5.8%[57.5 µM]	·	·
CC1=CC(=O)C(C(C)C)=C/C1=N/OC(=O)c1ccccc1C	-13.2%	?	·	·
Cc1cc(NC(=O)c2cc(Cl)ccc2Cl)ccc1-c1cc2ccccc2oc1=O	-5.3%	6.8%	-33.7%	10µM*
COc1cc(OC)cc(-c2nc3nc(C)c(CCC(=O)Nc4ccc(F)cc4F)c(C)n3n2)c1	-12.7%	89.1µM*	-14.3%	-32.1%
COc1ccc(OC)c(NC(=O)Cn2ccn(-c3ccc(F)cc3)c(=O)c2=O)c1	1.1%	89.1µM*	-9.2%	-23.4%
CC(C)Oc1ccc(CNC(=O)Nc2ccc3c(c2)N(C)C(=O)c2ccccc2S3)cc1	?	-2.7%	-50.3%	25.1µM*
Cc1cc(Nc2ncnc3ccc(NC4=NC(C)(C)CO4)cc23)ccc1Oc1ccn2ncnc2c1	-10.0%	-18.4%	·	·
Cc1ccc(CNS(=O)(=O)c2ccc3c(c2)CCN3S(C)(=O)=O)cc1	-23.5%	50.1µM*	-14.9%	-28.9%
CC#CC(=O)Nc1ccc2ncnc(Nc3cccc(Br)c3)c2c1	0.4%	-18.1%	·	·
CN1CCN(Cc2ccc(-c3cnc4[nH]cc(-c5ccc6[nH]ccc6c5)c4c3)cc2)CC1	-25.1%	20µM*	·	·
c1cncc(-c2ccc(CNc3nc(N4CCCC4)nc4ccccc34)cc2)c1	·	39.8µM*	·	·
CNc1nc(-c2ccc3c(N)n[nH]c3c2)cc(N2C[C@@H](C(=O)NC3CCCCC3)CC[C@H]2C)n1	·	1.6%	·	·
Cc1c(C(=O)O)[nH]c2c1C(=O)CCC2	·	7.1%	·	·
Cc1nnc(NC(=O)c2ccccc2)s1	-3.5%	-1.9%	?	62.4%
SMILES	FH mod	NTMT1 inh	HTT-AS act	HTT prom inh
Cc1cccc(-c2ccc3ncnc(NCc4cc(C)cs4)c3c2)c1	·	-1.7%	·	·
CCC1=C[C@@H]2CN(C1)Cc1c([nH]c3ccccc13)[C@@](C(=O)OC)(c1cc3c(cc1OC)N(C)[C@@H]1[C@@](O)(C(=O)OC)[C@H](OC(C)=O)[C@]4(CC)C=CCN5CC[C@]31[C@@H]54)C2	-0.3%[53.3 µM]	17.1µM*	-32.5%	?
Nc1ncnc2nc(-c3ccc(N4CCOCC4)nc3)cc(-c3cccc(Br)c3)c12	3.0%	1.12µM*	-35.3%	14.6%
O=C(Nc1ccc(S(=O)(=O)Nc2nccs2)cc1)[C@@H]1CC[C@H](C(=O)c2ccccc2)C1	·	0.1%	·	·
CCOC(=O)c1ccc(N2C(=O)c3n[nH]c(-c4cccs4)c3C2c2ccc(C(C)C)cc2)cc1 (configuration not stated)	-31.9%	4.7%	-51.4%	25.1µM*
C=C1c2cccc(O)c2C(O)=C2C(=O)[C@@]3(O)C(O)=C(C(N)=O)C(=O)[C@@H](N(C)C)[C@@H]3[C@@H](O)[C@H]12	-9.9%[53.3 µM]	12.6µM*	-54.1%	?
CN1C(=O)c2ccccc2Sc2ccc(NC(=O)N3CCN(c4ccccc4F)CC3)cc21	-27.9%	?	-16.2%	-16.6%
S=C(Nc1ccccn1)c1ccccn1	·	8.91µM*	·	·
C/C(=C\CCC(C)CCO)C(=O)OC[C@H]1O[C@@H](O[C@@H]2OC=C(C(=O)O)[C@H]3CC[C@](C)(O)[C@@H]23)C(O)[C@@H](O)C1O (some centres not stated)	-8.2%[53.3 µM]	-23.1%[29.8 µM]	·	·
COc1cccc(CNc2ccc(S(=O)(=O)Nc3ccc(C4CCNCC4)cc3)cc2)c1O	·	39.8µM*	·	·
Nc1ncnc2c1ncn2[C@H]1O[C@H](CO)[C@@H](O)[C@@H]1O	10.9%[162 µM]	?	·	·
N[C@@H](CCC(=O)N[C@H](CSN=O)C(=O)NCC(=O)O)C(=O)O	-0.8%[53.3 µM]	·	·	·
CCC(C(=O)NCCc1ccc(SC)cc1)n1nc(C)c2c(C)n(-c3ccc(C)cc3)nc2c1=O (configuration not stated)	-4.7%	-11.9%	-26.7%	35.5µM*
CC(=O)c1c(C)oc2c1cc(NS(=O)(=O)c1ccc(Br)cc1)c1ccccc12	-14.1%	5.3%	-39.3%	?
COc1ccc(OC)c(-n2cnc3cc(C(=O)NC4CCCC4)ccc32)c1	13.2%	3.9%	-11.5%	-14.3%
O=C(O)c1ccc(-n2cccc2/C=C2\SC(=O)N(Cc3ccc(F)cc3)C2=O)cc1	·	79.4µM*	·	·
COc1ccc2c(c1)C=C1Cn3c-2c(C2CCCCC2)c2ccc(cc23)C(=O)NS(=O)(=O)N(C)CCOCCN(C)C1=O	?	44.7µM*	·	·
C=C1[C@H](OC(C)=O)[C@H]2[C@@H](OC(C)=O)C(C)C[C@]2(OC(C)=O)C(=O)[C@H](C)/C=C/C(C)(C)C(=O)[C@H](OC(=O)C(C)C)[C@H]1OC(C)=O (some centres not stated)	2.4%[20.6 µM]	4.2%[12.6 µM]	·	·
CCOc1ccc(NC(=O)Cn2c(=O)oc3cc(S(=O)(=O)N4CCC(C)CC4)ccc32)cc1	-11.2%	3.6%	-48.7%	10µM*
O=C1Nc2ccc(I)cc2C1=Cc1cc(Br)c(O)c(Br)c1	?	17.1µM*	1.0%	-3.2%
Cc1oc(-c2ccc(C(=O)Nc3cccc(C(F)(F)F)c3)cc2)nc1CSc1ccccc1	?	12.7%	-88.7%	1.78µM*
